The list is not random: actives were taken first. Their share in the collection is about 10%.
JMJD2A Tudor – JMJD2A Tudor domain (human) inhibition; O75164; AlphaScreen JMJD2A-Tudor / H3K4me3 peptide binding; actives 4.4% (n = 390,000); Potency, µM (highest dose often 114 µM), actives largely listed as inhibitors; also: nearly all actives have a fitted effect of over 50% in size
HP1b chromo inh – inhibitors of HP1-beta chromodomain binding to methylated histone tails. AID 540317. P83916. actives 0.56% (n = 390,000). AlphaScreen HP1-beta / biotin-H3K9me3 peptide binding. Potency, µM (titrated, usually from 114 µM), most hits filed as inhibitors; also: nearly all actives have a fitted effect of over 70% in size
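Compound inhibition of the preformed complex between 50 nM HP1-beta and 50 nM biotinylated H3K9me3 peptide was read by AlphaScreen. Buffer was PBS pH 7.4 with 0.01% Tween-20. Incubations ran 30 min at room temperature, with 10 ug/mL donor/acceptor beads.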
BAZ2B inh – inhibitors of human BAZ2B bromodomain. actives 4.4% (n = 360,000). AlphaScreen BAZ2B-H3K14Ac peptide displacement. Q9UIF8. Potency, µM (doses to about 114 µM), actives largely listed as inhibitors. AID 504333; also: nearly all actives have a fitted effect of over 60% in size
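Inhibition is scored as reduced AlphaScreen emission. The BAZ2B/b-H3(5-23)K14Ac complex (50 nM each) in PBS pH 7.4, 0.01% Tween-20 meets compound (up to 110 uM) for 30 min at RT before bead addition.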
GLS inhibitor – inhibitors of human glutaminase (GLS) | GLS enzymatic activity, qHTS titration | Potency, µM (top dose mostly 45.5 µM), hits mostly inhibitors | actives 0.21% (n = 410,000)
Target sequence (O94925 whole entry, looked up): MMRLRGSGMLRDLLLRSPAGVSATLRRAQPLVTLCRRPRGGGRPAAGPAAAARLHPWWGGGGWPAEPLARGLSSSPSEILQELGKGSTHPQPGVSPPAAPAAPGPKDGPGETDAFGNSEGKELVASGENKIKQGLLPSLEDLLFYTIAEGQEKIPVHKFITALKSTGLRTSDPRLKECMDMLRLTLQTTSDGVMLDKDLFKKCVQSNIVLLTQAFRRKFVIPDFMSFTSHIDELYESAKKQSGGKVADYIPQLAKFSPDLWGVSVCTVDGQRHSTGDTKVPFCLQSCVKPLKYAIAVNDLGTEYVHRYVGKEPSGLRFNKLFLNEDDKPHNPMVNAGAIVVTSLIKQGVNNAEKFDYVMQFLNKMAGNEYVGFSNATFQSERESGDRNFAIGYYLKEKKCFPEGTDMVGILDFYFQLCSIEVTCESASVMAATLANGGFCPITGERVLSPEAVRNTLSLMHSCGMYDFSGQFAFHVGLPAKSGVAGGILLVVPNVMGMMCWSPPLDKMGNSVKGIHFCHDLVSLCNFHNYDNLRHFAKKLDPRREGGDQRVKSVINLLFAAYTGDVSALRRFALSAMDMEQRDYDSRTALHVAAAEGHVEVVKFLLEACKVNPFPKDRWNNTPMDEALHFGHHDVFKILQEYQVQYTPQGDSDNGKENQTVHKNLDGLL
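Compounds were pin-transferred onto hKGA, after which L-glutamine (1 mM solution) and a detection mix of glutamate oxidase, HRP and Amplex Red were added. Initial and 30 min RT fluorescence reads were collected.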
G9a block – inhibitors of human histone lysine methyltransferase G9a; Q96KQ7; G9a H3K9 monomethylation, AlphaScreen, 2 h; Potency, µM (series often up to 102 µM), most hits filed as inhibitors; actives 8.8% (n = 350,000); AID 504332; also: nearly all actives have a fitted effect of over 75% in size
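G9a (20 nM) preincubated 15 min RT with compounds, then 500 nM biotinylated H3K9 peptide and 20 uM SAM added; 2 h RT reaction. Monomethyl-H3K9 product detected by AlphaScreen with anti-H3K9me1 antibody, streptavidin donor and anti-rabbit IgG acceptor beads.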
Hits are given with their value; – = inactive; ? = inconclusive; · = not tested or not shown; [ ] = another dose, or the depositor's remark. Calls follow the shape of the dose curve; as a rule, active = well fitted curve in the direction sought with a large enough effect; inconclusive = small, poorly fitted or top-dose-only effect, or another doubt; inactive = no such curve, though single readings can be large; an effect the other way counts as inactive or inconclusive.

SMILES	JMJD2A Tudor	HP1b chromo inh	BAZ2B inh	GLS inhibitor	G9a block
O=c1c2ccccc2ncn1Cc1ccc(Cl)c(Cl)c1	–	–	–	–	·
Oc1ccc(Br)cc1-c1cc(-c2ccco2)[nH]n1	?	–	?	–	?
O=C(Nc1ccc(F)cc1)C1CC(=O)n2ncnc2N1 (stereo unspecified)	–	–	–	–	–
O=S(=O)(c1ccc(Cl)cc1)c1nc(-c2cccs2)oc1SCc1ccc(F)cc1	–	–	–	–	?
CCS(=O)(=O)c1nc(NC(C)=O)n[nH]1	–[11.4 µM]	–	50µM	–	5.6µM
COc1ccc(N2CC(c3nc(-c4ccccc4C)no3)CC2=O)cc1Cl (stereo unspecified)	–	–	–	–	–
COc1ccc(C(=O)N/N=C/c2ccc(N3CCOCC3)o2)cc1OC	–	–	–	–	8.9µM
COc1cc(-c2nnc(NC(=O)c3ccc(S(=O)(=O)N4CCOCC4)cc3)o2)cc(OC)c1OC	·	·	–	·	–
COc1ccc(-c2cc(C(C)=O)c(C)n2CCC(=O)NCc2ccccc2OC)cc1	–	–	?	–	–
O=C(NCCS(=O)(=O)N1CCN(c2cccc(Cl)c2)CC1)C(c1ccccc1)c1ccccc1	–	–	–	–	–
Cc1c(C(=O)OC2CCCC2)[nH]c2c1C(=O)CC(c1ccco1)C2 (stereo unspecified)	?	–	?	–	?
COc1ccc(C(=O)N/C(=C\c2ccc([N+](=O)[O-])cc2)C(=O)NC(CCSC)C(=O)O)cc1 (stereo unspecified)	–	–	–	–	50µM
Cc1ccc(/C=C/C(=O)NCC2COc3ccccc3O2)o1 (stereo unspecified)	56µM	?	?	–	?
Nc1ncnc2nc(SCC(=O)Nc3cccc(C(F)(F)F)c3)[nH]c12	–	–	–	–	35µM
CCOC(=O)Cn1nc(N2CCN(c3ccc(F)cc3)CC2)ccc1=O	–	–	·	–	–
COc1ccc(OC)c(NC(=O)C2(C)CCN2CCOc2ccccc2)c1 (stereo unspecified)	·	·	·	–	·
Cc1ccc(/C=C/C(=O)NCc2ccccn2)o1	50µM	?	45µM	?	?
O=c1cccccc1NCc1ccccc1	–	–	–	·	10µM
CCOC(=O)C1(Cc2cccc(Cl)c2)CCCN(C(=O)c2cnn(CC)c2)C1 (stereo unspecified)	–	–	–	–	25µM
CCOc1ccc(-n2c(N)c(C(=O)N3CCN(C)CC3)sc2=S)cc1	–	–	–	–	44.7µM
CN(C)c1ccc(O)c2c1C[C@H]1C[C@H]3[C@@H](N(C)C)C(=O)C(C(N)=O)=C(O)[C@]3(O)C(=O)C1=C2O	·	·	·	·	8.91µM
COc1ccc(-c2nc(-c3ccccc3)nc(Cl)c2C#N)cc1	?	–	–	–	?
Cc1nnc(NC(=O)c2ccc(S(=O)(=O)N3CCCCC3C)cc2)o1 (stereo unspecified)	?	–	–	–	·
COCCOc1ccc(C(F)(F)F)cc1NC(=O)c1ccc(C(F)(F)F)cc1	–	–	–	–	–
COc1ccc(CNC2CCCc3ccccc32)c(OC)c1 (stereo unspecified)	50µM	?	–	–	·
SMILES	JMJD2A Tudor	HP1b chromo inh	BAZ2B inh	GLS inhibitor	G9a block
O=C(NCC(c1cccnc1)N1CCN(Cc2ccccc2)CC1)C(=O)Nc1ccc(Cl)cc1 (stereo unspecified)	–	–	–	–	–
Cc1nc(SCC(=O)Nc2c(C)n(C)n(-c3ccccc3)c2=O)c(C#N)c(C)c1C	–	–	–	–	–[12.7 µM]
C=CCNCCCCOc1ccccc1-c1ccccc1	–	–	–	–	–
CCOC(=O)c1sc(NC(=O)c2cccnc2)c(C#N)c1C	–	–	–	–	11.2µM
CC(=O)c1ccc(NC(=O)c2cc(=O)[nH]c3ccccc23)cc1	–	–	–	?	–
CCOc1cc(C(c2c(C)[nH]n(-c3ccccc3)c2=O)c2c(C)[nH]n(-c3ccccc3)c2=O)ccc1O	50µM	?	11µM	–	?
O=C1c2ccccc2NC(c2cn[nH]c2-c2ccc(Cl)cc2)N1O (stereo unspecified)	?	–	–	–	28µM
CN1CCc2nc3sc(C(=O)Nc4cccc(C#N)c4)c(N)c3cc2C1	?	–	?	–	16µM
COc1ccc(N/C=C2\C(=O)CCc3c2oc2cc(Cl)c(O)c(Cl)c32)cc1	–	–	–	?	39.8µM
O=S(=O)(Nc1ccccc1N1CCCCC1)c1ccccc1	–	–	–	–	–
Nc1c(/C=C2/C=CC(=O)C(O)=C2)c(=O)nc2sc(CC(=O)N3CCCCC3)nn12	?	–	10µM	–	10µM
COc1ccc(N2CCN(c3ncnc4sc(C(=O)NCC5CCCO5)c(C)c34)CC2)cc1 (stereo unspecified)	?	–	–	–	40µM
CC1(c2ccc3ccccc3c2)NC(=O)N(CC(=O)N2CCN(Cc3ccc(C#N)cc3)CC2)C1=O (stereo unspecified)	–	–	–	–	?
COCCN(C(=O)CC1C(=O)NCCN1Cc1ccc(-c2ccccc2)cc1)C(C)C (stereo unspecified)	–	–	–	–	50µM
COc1ccc(NC(=O)C2CCCN2S(=O)(=O)c2ccc(Cl)cc2)cc1 (stereo unspecified)	–	–	–	–	–
S=c1[nH]nc(-c2cccnc2)n1-c1ccc2c(c1)OCCO2	25.1µM	–	–	–	31.6µM
COc1ccc(C(=O)O)cc1NS(=O)(=O)c1cccc2nsnc12	–	–	–	–	4µM
COc1ccccc1CNC(=O)c1ccc2c(c1)CCN2S(=O)(=O)c1ccc(Cl)cc1	–	–	–	–	–
Cc1ccc2c(c1)C1C=CCC1C(C(=O)NCCCN1CCOCC1)N2 (stereo unspecified)	?	–	·	–	·
COc1nccnc1NS(=O)(=O)c1ccc(N=Cc2c(C)[nH]n(-c3ccccc3)c2=O)cc1	–	–	?	–	56µM
COC(=O)c1c(NC(=O)c2nc3nc(C)cc(C(F)F)n3n2)sc2c1CCC2	–	–	–	–	–
COc1ccc(-n2c(=O)c(-c3cccs3)nc3cnc(Oc4ccccc4)nc32)cc1	·	·	·	·	–[12.7 µM]
O=C1CC(=O)N(c2cccc(F)c2)N1	–	–	–	–	56µM
Cc1ccc(CN2CCC(CNc3ncnc4onc(-c5ccc(F)cc5)c34)CC2)cc1	–	–	–	–	–
COc1ccc(NC(=O)Nc2nnc(N(C)C3CCCCC3)s2)c(OC)c1	–	–	–	–	–
SMILES	JMJD2A Tudor	HP1b chromo inh	BAZ2B inh	GLS inhibitor	G9a block
COC(=O)/C(=C(/F)SCC(C)=O)C(F)(F)F	·	·	–	·	15.8µM
COC(=O)CCc1sc(Nc2ccccc2)nc1-c1ccc(OC)cc1	?	–	?	–	11µM
C#CCOCCOCCOCCNc1nc(N2CCN(C(=O)[C@H](Cc3cc4ccccc4[nH]3)n3cc([C@@H](N)C(C)CC)nn3)CC2)nc(N2CCN(C(=O)[C@H](CCCCN)n3cc([C@@H](N)CC(C)C)nn3)CC2)n1 (stereo partly specified)	45µM	–	35µM	–	–[12.7 µM]
C/C(CCc1oc2ccc(Cl)cc2c1-c1ccc(C)o1)=N\O	89µM	?	?	–	?
CCN(CC)CCNC(=O)c1ccc(NC(=O)c2ccc(-n3cncn3)c([N+](=O)[O-])c2)cc1	·	·	·	–	·
COc1ccccc1/C=C/C(=O)c1cc(Br)ccc1OC(=O)c1ccco1	56.2µM	–	·	–	·
COc1ccc(-n2c(C)cc(C(=O)CSc3nnc(-c4ccoc4C)n3C)c2C)cc1	?	?	?	–	50µM

High-throughput results (PubChem BioAssay)
